Test systems include NCI-H23 lung; NCI-H226 lung; NCI-H322M lung; HOP-62 NSCLC; NCI-H460 lung; HOP-92 NSCLC; NCI-H522 lung; A549/ATCC NSCLC; 786-0 renal; COLO 205 colon.
Assay in all cases: NCI-60 one-dose screen, 48 h (100 = growth as untreated, 0 = no growth, -100 = all killed)
What all share (conditions): 10 µM unless noted

Compounds without any hit were thinned out: in the full panel of roughly 83,000, 20% have a hit.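 Note: values are percent growth. 100 is the growth of untreated cells, values between 100 and 0 indicate rising inhibition; between -100 and 0 indicates cell death.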 A number with no mark means an inactive call. Calls of active or inactive are those of the source. Rule for the calls: active = growth percent below 10; inactive = the rest.

Regarding `O=C(NCCCN1CCN(CCCNC(=O)C2CCCCC2)CC1)C1CCCCC1`, the growth with NCI-H23 lung was 111%; with NCI-H226 lung it was 105%; with NCI-H322M lung, 91.9%; in the assay with HOP-62 NSCLC it was 94.7%; in the assay with NCI-H460 lung, 101%; in the assay with HOP-92 NSCLC, 70.5%. The growth is 95% with NCI-H522 lung, 101% in the assay with A549/ATCC NSCLC, 96.5% in the assay with 786-0 renal and 104% with COLO 205 colon.
In the case of `COc1ccccc1CNCCCN1C(=O)c2ccc3c4c(ccc(c24)C1=O)C(=O)N(CCCNCCCCNCCCCN)C3=O`, the growth in the assay with NCI-H23 lung is 6.63% (active); in the assay with NCI-H226 lung, 27%; in the assay with NCI-H322M lung, -21.5% (active); with HOP-62 NSCLC, 22.2%; in the assay with NCI-H460 lung, 0.275% (active); in the assay on HOP-92 NSCLC, -6.2% (active). The growth with NCI-H522 lung is -40.8% (active); in the assay on A549/ATCC NSCLC, -3.81% (active); with 786-0 renal, 23.3%; in the assay with COLO 205 colon, -45.4% (active).
As for `CCCCNC(=O)NS(=O)(=O)c1ccc(N2N=C(c3ccc(C)cc3C)CC2c2ccc(OC)cc2)cc1` (stereo not given), the growth in the assay with NCI-H23 lung is 65.4%; with NCI-H226 lung it was 86.7%; in the assay on NCI-H322M lung, 90.6%; in the assay on HOP-62 NSCLC, 92%; in the assay with NCI-H460 lung, 48.3%; in the assay with HOP-92 NSCLC it was 75.1%. Also, the growth with NCI-H522 lung is 54.4%; in the assay on A549/ATCC NSCLC it was 38.4%; in the assay with 786-0 renal it was 61.3%; in the assay on COLO 205 colon, 93.5%.
With `O=C(O)c1cn(C2CC2)c2cc(N3CCN(S(=O)(=O)c4ccc(Cl)c(Cl)c4)CC3)c(F)cc2c1=O`, the growth is 1.76% (active) with NCI-H23 lung; 41.4% with NCI-H226 lung; 21.3% with NCI-H322M lung; 15.2% in the assay with HOP-62 NSCLC; 5.77% (active) with NCI-H460 lung; 12.2% in the assay with HOP-92 NSCLC. Further, the growth is -21.4% (active) in the assay on NCI-H522 lung, 6.02% (active) in the assay with A549/ATCC NSCLC, 27.8% in the assay with 786-0 renal and -68.4% (active) in the assay with COLO 205 colon.
For the compound `CCn1cc(C2NC(=O)c3cc(F)ccc3N2)c2cccc(Cl)c21` (stereo not given), the growth is 30.8% in the assay with NCI-H23 lung; 49.5% with NCI-H226 lung; 45.5% with NCI-H322M lung; 28.5% in the assay with HOP-62 NSCLC; 6.22% (active) with NCI-H460 lung; 72% in the assay with HOP-92 NSCLC. Further, the growth in the assay on NCI-H522 lung is -22.1% (active); in the assay with A549/ATCC NSCLC, 3.82% (active); with 786-0 renal, 42.3%; with COLO 205 colon, -11.5% (active).
`NC(N)=NC(N)=Nc1ccccc1-c1ccccc1`: the growth with NCI-H23 lung was 100%; in the assay with NCI-H226 lung, 111%; in the assay on NCI-H322M lung, 105%; in the assay on HOP-62 NSCLC, 115%; in the assay with NCI-H460 lung, 105%; with HOP-92 NSCLC, 109%. The growth with NCI-H522 lung is 106%; in the assay on A549/ATCC NSCLC, 105%; in the assay with 786-0 renal it was 106%; in the assay on COLO 205 colon it was 125%.
`COc1cc(NCCN=C(N)NC(N)=NC(C)C)c2ncccc2c1`: the growth in the assay with NCI-H23 lung was 44.7%; in the assay with NCI-H226 lung it was 94.7%; with NCI-H322M lung, 47.4%; in the assay with HOP-62 NSCLC, 94.8%; in the assay on NCI-H460 lung, 82.1%; in the assay on HOP-92 NSCLC, 33.2%. The growth is -3.01% (active) in the assay on NCI-H522 lung, 91.4% in the assay with A549/ATCC NSCLC, 105% in the assay on 786-0 renal and 20.4% in the assay with COLO 205 colon.
Turning to `Cc1ccc(Nc2ncnc3c2sc2ncccc23)cc1`, the growth with NCI-H23 lung was 101%; in the assay with NCI-H226 lung, 91.7%; in the assay on NCI-H322M lung, 95.9%; with HOP-62 NSCLC it was 103%; in the assay with NCI-H460 lung, 97.6%; with HOP-92 NSCLC, 106%. In addition, the growth with NCI-H522 lung is 106%; in the assay on A549/ATCC NSCLC, 98.2%; in the assay with 786-0 renal, 101%; in the assay with COLO 205 colon, 107%.
Consider `Nc1nc(N)c2nc(CNc3ccc(C(=O)CC(CCC(=O)O)C(=O)O)cc3)cnc2n1` (stereo not given), for which the growth was 31.4% in the assay with NCI-H23 lung; 38.2% in the assay on NCI-H226 lung; 47.5% in the assay on NCI-H322M lung; 39.8% in the assay on HOP-62 NSCLC; 19.8% in the assay with NCI-H460 lung; -3.77% (active) in the assay on HOP-92 NSCLC. Moreover, the growth is -9.57% (active) with NCI-H522 lung, 2.47% (active) with A549/ATCC NSCLC, 20.9% with 786-0 renal and 66% in the assay with COLO 205 colon.
As to `CCOC(=O)C1=C(C)NC(=O)NC1c1ccc(OCC(=O)N/N=C/c2ccc(Cl)cc2)cc1` (stereo not given), the growth in the assay on NCI-H23 lung is 105%; in the assay with NCI-H226 lung, 95.8%; with NCI-H322M lung it was 87.5%; with HOP-62 NSCLC, 89.9%; with NCI-H460 lung, 101%; in the assay on HOP-92 NSCLC, 90.1%. For the same compound, the growth was 81.2% with NCI-H522 lung, 77% in the assay on A549/ATCC NSCLC, 97.6% with 786-0 renal and 105% in the assay on COLO 205 colon.
`CCSc1nnc(NC(=O)COc2ccc(Cl)cc2C)s1`: the growth is 105% with NCI-H23 lung; 101% in the assay with NCI-H226 lung; 120% in the assay on NCI-H322M lung; 100% in the assay on HOP-62 NSCLC; 112% in the assay with NCI-H460 lung; 83.2% in the assay on HOP-92 NSCLC. Moreover, the growth in the assay on NCI-H522 lung is 94.4%; in the assay on A549/ATCC NSCLC, 104%; in the assay on 786-0 renal it was 94.7%; in the assay on COLO 205 colon, 93.9%.
For the compound `OC1CC2c3ccccc3C1c1ccccc12` (stereo not given), the growth is 101% in the assay with NCI-H23 lung; 106% in the assay on NCI-H226 lung; 114% with NCI-H322M lung; 108% with HOP-62 NSCLC; 110% with NCI-H460 lung; 96.2% in the assay with HOP-92 NSCLC. Also, the growth with NCI-H522 lung is 102%; with A549/ATCC NSCLC, 100%; in the assay on 786-0 renal, 98.9%; in the assay with COLO 205 colon it was 112%.
Turning to `O=C(c1c[nH]c2ccccc12)C(Sc1nc2ccccc2c(=O)[nH]1)c1ccccc1` (stereo not given), the growth with NCI-H23 lung was 116%; in the assay with NCI-H226 lung, 95.9%; with NCI-H322M lung, 121%; in the assay on HOP-62 NSCLC, 89.6%; in the assay with NCI-H460 lung, 110%; in the assay on HOP-92 NSCLC, 91.7%. Moreover, the growth with NCI-H522 lung is 93.7%; with A549/ATCC NSCLC it was 93.4%; with 786-0 renal it was 104%; in the assay on COLO 205 colon, 96.9%.
`COc1cc(NC(=O)c2cc3ccccc3nc2Nc2ccc(F)cc2)cc(OC)c1OC`: the growth in the assay on NCI-H23 lung is 39.8%; in the assay on NCI-H226 lung, 43%; in the assay on NCI-H322M lung, 65.8%; with HOP-62 NSCLC, 83.2%; with NCI-H460 lung, 40.3%; in the assay on HOP-92 NSCLC, 28.5%. Further, the growth with NCI-H522 lung is 49.8%; with A549/ATCC NSCLC, 42.8%; with 786-0 renal it was 53.5%; in the assay on COLO 205 colon it was 38%.

The record behind these values is PubChem BioAssay (NCI).
